High-throughput results as filed in PubChem.
Compounds with a hit are over-represented: about 3.3% of the library has one in this group of screens.
LDHA inh: qHTS assay for inhibitors of human lactate dehydrogenase. L-lactate dehydrogenase A chain (Homo sapiens), P00338. purified LDHA, NADH/diaphorase-resazurin fluorescence; active compounds read low. activity change, % (values are at about 110 or 230 µM). 480,000 compounds, 0.15% hits. AID 1347041, 2019; in the data active = activity change below about -30%; inconclusive = mostly about -25% to -30%;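 note: plate controls were DMSO wells for no effect and wells without enzyme for full effect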
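Enzyme activity of human lactate dehydrogenase 5 (2 nM; 0.06 mM NADH, 0.2 mM pyruvate, 5 min, RT) is measured via a resazurin/diaphorase fluorescence readout of residual NADH.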
PI4K2A inh: qHTS for small molecular inhibitors of PI4K2A. Phosphatidylinositol 4-kinase type 2-alpha (Homo sapiens), Q9BTU6. purified PI4K2A, ADP-Glo luminescence, 1 h; active compounds read low. activity change, negative = inhibition, % at 76.9 µM. 420,000 compounds, 0.13% hits. AID 1346378, 2018; in the data active = activity change below about -50%; inconclusive = mostly about -30% to -49%;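 note: -100% = wells without enzyme as full effect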
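Compounds are screened against recombinant PI4K2A using PI as substrate and ATP, the latter dispensed at 300 microM. Reactions run one hour at ambient temperature before ADP-Glo detection; full inhibition defined by wells lacking enzyme.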
D3 ag: qHTS of D3 Dopamine Receptor Agonist: qHTS. 410,000 compounds, 0.58% hits. AID 652048, 2013. D3R DiscoveRx beta-arrestin cells, luminescence, 90 min. max activation, %. D(3) dopamine receptor (Homo sapiens), P35462; in the data active = max activation above about 30%; note: 0% is about no effect
Target sequence (P35462 whole entry, looked up): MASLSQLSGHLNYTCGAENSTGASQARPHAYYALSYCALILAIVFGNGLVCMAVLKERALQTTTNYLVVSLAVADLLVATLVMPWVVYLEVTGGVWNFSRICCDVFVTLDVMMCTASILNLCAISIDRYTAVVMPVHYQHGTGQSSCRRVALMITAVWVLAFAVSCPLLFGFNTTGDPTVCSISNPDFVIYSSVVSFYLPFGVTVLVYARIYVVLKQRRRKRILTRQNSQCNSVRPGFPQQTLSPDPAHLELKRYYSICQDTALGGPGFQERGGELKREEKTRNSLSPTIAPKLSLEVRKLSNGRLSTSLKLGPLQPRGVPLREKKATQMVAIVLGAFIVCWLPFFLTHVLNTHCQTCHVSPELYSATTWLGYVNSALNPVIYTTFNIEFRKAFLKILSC
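Agonist-mode cell screen: cells plated at 1500/well and incubated overnight at 37 °C, then exposed to library compounds for 90 min at 37 °C. Detection reagent was added for 30–60 min at room temperature, and luminescence was read.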
DRD3 antagonist: qHTS of D3 Dopamine Receptor Antagonist: qHTS | D(3) dopamine receptor (Homo sapiens), P35462 | D3R cells, DiscoveRx beta-arrestin luminescence, antagonist mode; active compounds read low | max response, negative = inhibition, % | 360,000 compounds, 2.5% hits; in the data active = max response below about -50%; inconclusive = no clear call, values can overlap the other calls; note: % is set by controls: 0 for no effect and ±100 for the full control effect
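Cells plated overnight at 1500 cells/well, then exposed to library compounds with dopamine controls for 90 minutes at 37 degrees C. DiscoveRx reagent added for 30–60 minutes at room temperature; luminescence read, quantitative HTS format.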
PI5P4Ka inh: qHTS for Inhibitors of phosphatidylinositol 5-phosphate 4-kinase (PI5P4K) | 330,000 compounds, 1.2% hits | max response, % | PI5P4Kalpha enzyme, ADP-Glo luminescence, 60 min; active compounds read low | Phosphatidylinositol 5-phosphate 4-kinase type-2 alpha (Homo sapiens), P48426; active = max response of -50% or lower; inconclusive = between -30% and -50%; inactive = -30% or higher; note: value at the top dose of about 77 µM; % is set by controls: 0 for no effect and ±100 for the full control effect
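Single end-point luminescence (ADP-Glo) quantified ADP from PI5P4Kalpha turnover; ATP 5 microM final, 1 h at RT, 0.1% CHAPS and 0.28 mM EGTA in HEPES pH 7.4.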
* = called active by the depositor; ? = inconclusive; . = no result shown.

SMILES	LDHA inh	PI4K2A inh	D3 ag	DRD3 antagonist	PI5P4Ka inh
CCN(CCC(=O)Nc1ccccc1C#N)Cc1ccco1	0	.	.	.	.
CCCNC(=S)NC1CC2CCC(C1)N2Cc1ccccc1 (stereo not given)	-5	4	-25	-147*	.
CCn1c(CNc2ccccc2Cl)nnc1SCCN1CCCCC1	-7	2	-7	-60*	.
COC(=O)CSc1n[nH]c(=S)s1	1	3	-2	-68*	-21
O=C(N[C@@H](Cc1c[nH]c2ccccc12)C(=O)O)c1ccc(Cl)cc1F	-1	.	.	.	.
O=C(Oc1ccc(Br)cc1Cl)c1ccc(CSc2ccc(Cl)cc2)cc1	9	.	.	.	.
CCN(CC)CCCNC(=O)c1ccc2c3n(nc2c1)-c1ccc(Cl)cc1CO3	-3	0	-66	-116*	-2
Cc1noc(C)c1CSCC(=O)Oc1ccc(N(C)S(=O)(=O)c2ccc(Cl)cc2)cc1	-2	5	36*	-4	-9
O=C(/C=C/c1ccc(O)cc1)c1ccccc1	0	-75*	-1	18	-8
Fc1ccccc1Nc1n[nH]c(=S)s1	-2	0	-3	-17	-74*
O=C(Nc1ccc(Cl)cn1)c1cccc(S(=O)(=O)N2CCCC2)c1	-8	-2	8	8	-4
N#Cc1ccc(COC(=O)C2CCCCC2)cc1	1	.	.	.	.
O=C(N/N=C/c1ccc(Br)cc1)c1ccc(Br)o1	-32*	6	-12	-18	-11
CC1=NN(c2ccc(S(=O)(=O)O)cc2C)C(=O)C1	-1	-68*	11	?	-13
CN1CCN(c2ccc(NC(=O)c3ccc(C(F)(F)F)cc3)cn2)CC1	-8	3	-5	-9	-5
COc1ccc(C2=NN(c3nc(C(=O)O)cs3)C(O)(C(F)(F)F)C2)c(OC)c1 (stereo not given)	-63*	-6	-5	3	-6
Cc1ccc(C)c(N2C(=N)S/C(=C\c3ccc(-c4ccccc4C(=O)O)o3)C2=O)c1	4	-22	-22	?	-52*
CCc1ccc(NC(=S)NCC2CCCN2CC)cc1 (stereo not given)	-4	5	-27	-75*	-4
CCc1nnsc1C(=O)N(C)CCOc1cccc(Cl)c1	4	.	.	.	.
COc1ccc(C2=CC3=C(Br)C(=O)C(C)(OC(=O)c4ccco4)C(=O)C3=CO2)cc1 (stereo not given)	1	?	4	2	-74*
Cc1cccc2c1N(CCCOc1ccc(C(C)(C)C)cc1)C(=O)C2=O	0	31	-8	-22	-7
Cc1ccccc1NC1=C/C(=N\S(=O)(=O)c2cccs2)c2ccccc2C1=O	38	?	-19	-112*	-14
COc1ccc([N+](=O)[O-])cc1NC(=S)NC(NC(=O)Cc1ccc(OC)c(OC)c1)C(Cl)(Cl)Cl (stereo not given)	1	-1	-12	-93*	-12
CCN1C(=NCCc2ccc(Br)cc2)N[C@@H](c2ccccc2)[C@H](C(=O)OC)[C@H]1C	-9	0	-50	-88*	-4
CCN(CC)CCSc1nnc2c3ccccc3n(CCc3ccccc3)c2n1	-1	9	-2	-79*	0
SMILES	LDHA inh	PI4K2A inh	D3 ag	DRD3 antagonist	PI5P4Ka inh
CN1CCN(c2oc(-c3ccccc3Cl)nc2S(=O)(=O)c2ccccc2)CC1	-8	-1	-7	-79*	0
Cc1cc(C)c(S(=O)(=O)N2CCN(c3ccc([N+](=O)[O-])c(NCc4ccco4)c3)CC2)c(C)c1	2	0	-16	-24	.
Cc1cc(NC(=O)C(C)(C)Oc2cccc(Cl)c2)no1	1	.	.	.	.
Cc1ccc(CN2CCN(Cc3cccc4c3OCO4)CC2CCO)cc1 (stereo not given)	-4	4	-28	-94*	7
O=C1C(Cc2ccccc2)Nc2ncnc(N3CCCCC3)c2N1Cc1ccc(Cl)cc1 (stereo not given)	-1	3	-45	-65*	-4
CN(C)C(=O)c1cc(=O)[nH]c2ccc(S(=O)(=O)Nc3ccc(F)cc3)cc12	8	.	.	.	.
COc1cccc(OCCCCN2CCCCC2)c1	?	4	-33	-83*	.
Cc1ccc(-n2ncc3c(N4CCN(Cc5ccccc5)CC4)ncnc32)cc1	2	-1	6	.	.
Cn1c(SCc2ccccc2)nc2ccsc2c1=O	1	5	35*	11	4
Clc1cnc(N/N=C/c2cccs2)c(Cl)c1	1	-8	-7	32	8
O=C(Cn1cnc(S(=O)(=O)N2CCOCC2)c1)Nc1ccc(-c2ccno2)cc1	-2	.	.	.	.
O=C(COc1ccc(-n2cnnn2)cc1)NC1CCCCC1	7	1	-7	-65*	.
O=c1cc(O)c2sc(Nc3ccc(F)c(Cl)c3)nc2[nH]1	35	-2	-1	17	-69*
O=C(CSc1nnnn1Cc1ccccc1)c1ccccc1	-7	2	-2	-58*	-6
COc1ccc2c(C)c(CC(=O)NCCc3ccc(S(N)(=O)=O)cc3)c(=O)oc2c1C	-8	.	.	.	.
CCn1c2c(c3cc(OCC(C)C)ccc31)CCCC2=O	5	3	-16	-9	.
Cc1noc(C)c1CSCC(=O)Oc1ccc(N(C)S(=O)(=O)c2ccccc2)cc1	-1	11	-5	-10	-2
O=C(NC1CCN(Cc2ccc(Cl)cc2Cl)CC1)c1ccccc1	-5	3	-19	-78*	6
CC/C=C(/C)C(=O)N1CCN(C(=O)c2cccs2)CC1	3	.	.	.	.
COc1cccc(NC(=O)Cn2c(NCc3ccccc3)nc3ccccc32)c1	3	.	.	.	.
Cn1c(=O)oc2cc(S(=O)(=O)Nc3cccc([N+](=O)[O-])c3)ccc21	-3	5	-28	-88*	12
N#Cc1nc(COc2ccccc2F)oc1NCc1ccc2c(c1)OCO2	-1	.	.	.	.
COc1ccc(S(N)(=O)=O)cc1C(=O)NCCCN1CCN(c2ccc(C)cc2)CC1	-1	2	-10	-71*	-1
